Data reported in PubChem BioAssay (NCATS).
Inconclusive results are not listed. Activity calls are given as the source filed them. Calls come from the whole dose curve; as a rule, active = well fitted curve in the direction sought with a large enough effect; inconclusive = small, poorly fitted or top-dose-only effect, or another doubt; inactive = no such curve, though single readings can be large; an effect the other way counts as inactive or inconclusive.

Columns and labels:
[1] = molecular target: Glutathione peroxidase 1 (Homo sapiens) (UniProt P07203); test: Primary qHTS Assay for Inhibitors of Recombinant Selenoprotein Glutathione Peroxidase 1 (GPX1) (AID 1845191); note: nearly all actives have a fitted effect of over 65% in size; note: potency is the fitted concentration of half-maximal effect; for activity, negative = inhibition: % is set by controls: 0 for no effect and ±100 for the full control effect
Sequence of Glutathione peroxidase 1 (Homo sapiens) (P07203 whole entry, looked up): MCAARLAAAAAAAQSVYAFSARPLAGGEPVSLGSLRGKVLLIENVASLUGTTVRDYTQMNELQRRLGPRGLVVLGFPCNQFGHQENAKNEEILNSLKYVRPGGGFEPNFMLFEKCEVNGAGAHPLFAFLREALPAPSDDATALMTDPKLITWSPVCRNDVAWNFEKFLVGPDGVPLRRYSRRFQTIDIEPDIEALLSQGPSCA
Procedure, shortened: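 10 nM GPX1 + cpd, 30 min RT; start w/ 1 mM GSH, 0.5 mM cumene hydroperoxide, 0.5 mM NADPH, 100 nM GR, 0.01% BSA; buffer 50 mM Tris-HCl pH 7.5, 2 mM EDTA, 150 mM NaCl; Fl 340/450, 0 & 15 min.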

[2] = molecular target: Phospholipid hydroperoxide glutathione peroxidase GPX4 (Homo sapiens) (UniProt P36969); test: Primary qHTS Assay for Inhibitors of Recombinant Selenoprotein Glutathione Peroxidase 4 (GPX4) (AID 1845192); note: nearly all actives have a fitted effect of over 65% in size; note: potency is the fitted concentration of half-maximal effect; for activity change, negative = inhibition: series mostly up to about 50 µM; % is set by controls: 0 for no effect and ±100 for the full control effect
Sequence of Phospholipid hydroperoxide glutathione peroxidase GPX4 (Homo sapiens) (P36969 whole entry, looked up): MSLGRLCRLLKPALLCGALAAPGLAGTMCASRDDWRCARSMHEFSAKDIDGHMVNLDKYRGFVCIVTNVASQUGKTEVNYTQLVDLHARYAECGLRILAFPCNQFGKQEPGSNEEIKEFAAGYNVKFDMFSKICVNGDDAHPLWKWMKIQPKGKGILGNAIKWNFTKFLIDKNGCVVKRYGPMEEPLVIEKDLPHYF
Procedure, shortened: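 NADPH consumption, followed by fluorescence at 340/450 nm between 0 and 15 min, reports GPX4 activity via coupled glutathione reductase (100 nM). Enzyme 200 nM was pre-exposed to compound 30 min; 0.5 mM cumene hydroperoxide and 1 mM GSH served as substrates.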

[3] = molecular target: Luciferin 4-monooxygenase (Photinus pyralis) (UniProt P08659); test: Primary firefly luciferase (FLuc) qHTS assay for identification of artifact compounds. (AID 1845220); note: nearly all actives have a fitted effect of over 60% in size; note: potency is the fitted concentration of half-maximal effect;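 for activity change, negative = inhibition: series mostly up to about 54 µM; plate controls were DMSO vehicle for no effect and no enzyme for full effect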
Procedure, shortened: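 Cell-free, 1536-well qHTS. Buffer pH 7.6 with 0.01% Tween-20 and 0.05% BSA; 10 uM D-luciferin, 10 uM ATP; 10 nM P. pyralis luciferase; luminescence after 5 min.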

[4] = Primary redox qHTS assay for identification of artifact compounds. (AID 1845223);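 note: 0% = DMSO and 100% = reference compound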
Procedure, shortened: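 Amplex Red (25 uM) and HRP (250 mU/mL) in HBSS, with compounds for 15 min, then 250 uM DTT for 30 min, room temperature, dark. Fluorescence 525/598 nm read; normalized to DMSO and 10 uM DA3003; Hill fit.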

[5] = Primary fluorescence-based thiol-reactive (MSTI) qHTS assay for identification of artifact compounds. (AID 1845221); note: nearly all actives have a fitted effect of over 65% in size; note: potency is the fitted concentration of half-maximal effect;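 for activity change, negative = thiol reactive: series mostly up to about 54 µM; thiol-reactive compounds lower the probe fluorescence signal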
Procedure, shortened: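 A multi-concentration qHTS design tested compounds against 4 uM MSTI, pH 7.4 phosphate-buffered saline. Plates were protected from light for 1 h at room temperature before imaging fluorescence.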

[6] = system: Nanoluciferase (engineered Oplophorus gracilirostris luciferase); test: Primary Nanoluciferase (NLuc) qHTS assay for identification of artifact compounds. (AID 1845222);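 note: series mostly up to about 54 µM; 0% = DMSO and -100% = no enzyme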
Procedure, shortened: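 Compounds are pinned into diluted (1:55) conditioned medium of NLuc-expressing S16 cells and held 15 min at room temperature protected from light. Nano-Glo substrate follows, and luminescence is read 5 min later.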

Cc1ncc(CCCN(C)C)cc1Nc1ncc2c(n1)-c1ccc(C(F)(F)F)cc1NC(=S)C2
inactive: Potency [2] | Potency [3] | Potency [4]
active: Potency [1] 12.8 µM

COc1cc2c(cc1OC)N1C(=O)C[C@]34C=CCN5CC[C@@H]2[C@@H](CC3)[C@]514
inactive: Potency [1] | Potency [2] | Potency [5] | Potency [6]

COc1ccc(-n2[nH]c(=O)c3[nH]c4cc(Cl)ccc4c(=O)c3c2=O)c(C)c1
inactive: Potency [1] | Potency [2] | Potency [3] | Potency [4]

C=C(C)C(=O)OC1CC2(C)OC(=CC2=O)C(=C)CC2OC(=O)C(COC)C12 (stereo not given)
inactive: Potency [1] | Potency [2] | Potency [6] | Potency [4]
active: Potency [3] 10.5 µM

COC1CC(O[C@H]2CC[C@@]3(C)C(CCC4C3[C@H](OC(C)=O)[C@@H](OC(=O)/C=C/c3ccccc3)[C@]3(C)C(C(C)=O)CC[C@]43O)C2)OC(C)C1OC1CC(OC)C(OC2CC(OC)C(OC3OC(C)C(OC4OC(CO)C(O)C(O)C4O)C(OC)C3O)C(C)O2)C(C)O1 (stereo not given in full)
inactive: outcome [1] inactive [at 9.52 µM] | activity change, negative = inhibition [2] -9.21% [at 9.73 µM] | activity change, negative = thiol reactive [5] 2.39% [at 11.5 µM] | activity, negative = inhibition [6] -1.88% [at 11.6 µM]

C/C=C/c1ccc(O[C@@H]2O[C@H](CO)[C@@H](O)[C@H](O)[C@H]2O)c(OC)c1
inactive: Potency [1] | Potency [2] | Potency [3] | Potency [4]

O=C(/C=C/c1ccc(O)cc1)OC1[C@H](O)CC(O)(C(=O)O)C[C@H]1O (stereo not given in full)
inactive: Potency [1] | Potency [2] | Potency [3] | Potency [4]

COc1cc(Br)c(Nc2nc(-c3c(C)nc4ncccn34)cs2)c(Br)c1
inactive: Potency [1] | Potency [2] | Potency [3] | Potency [6] | Potency [4]

COC(=O)C(C)C1CCC2(C)C(=O)C=CC(C)(O)C2C1O (stereo not given)
inactive: Potency [1] | Potency [2] | Potency [3] | Potency [6] | Potency [4]

C(#Cc1nc2ncccc2nc1OCCN1CCCC1)c1ccccc1
inactive: Potency [1] | Potency [2] | Potency [5] | Potency [6]

CC(=O)C=C=C1C(C)(C)CC(O[C@@H]2O[C@H](CO)[C@@H](O)[C@H](O)[C@H]2O)CC1(C)O (stereo not given in full)
inactive: Potency [1] | Potency [2] | Potency [3] | Potency [6] | Potency [4]

C=C1C(OC(C)=O)CCC2(C)CC3(OC)OC(=O)C(C)=C3CC12 (stereo not given)
inactive: Potency [1] | Potency [2] | Potency [3] | Potency [6] | Potency [4]

COC(=O)C1=COC(OC2OC(CO)C(O)C(O)C2O)C2C1C=CC2(O)CO (stereo not given)
inactive: Potency [1] | Potency [2] | Potency [3] | Potency [6] | Potency [4]

CC(=O)CCC1=C(C)C(O[C@@H]2O[C@H](CO)[C@@H](O)[C@H](O)[C@H]2O)C(O)CC1(C)C (stereo not given in full)
inactive: Potency [1] | Potency [2] | Potency [3] | Potency [6] | Potency [4]

Cc1cccc(/C=N/Nc2cc(N3CCOCC3)n3nc(-c4ccncc4)cc3n2)c1
inactive: Potency [1] | Potency [2] | Potency [3] | Potency [6] | Potency [4]

CC(C)O[C@@H]1O[C@H](CO)[C@@H](O)[C@H](O)[C@H]1O
inactive: Potency [1] | Potency [2] | Potency [3] | Potency [6] | Potency [4]

COc1ccc(CN2C(=O)C(=O)c3cc(S(=O)(=O)N4CCC[C@H]4COc4cccnc4)ccc32)cc1
inactive: Potency [5] | Potency [6] | Potency [4]
active: Potency [1] 22.7 µM | Potency [2] 25.5 µM

Cc1cc(Nc2ncc3cc(-c4c(Cl)cccc4Cl)c(=O)n(C)c3n2)ccc1F
inactive: Potency [1] | Potency [2] | Potency [5] | Potency [6] | Potency [4]

CC1C=CC2CCCCC2C1CCC1CC(O)CC(=O)O1 (stereo not given)
inactive: Potency [1] | Potency [2] | Potency [4]

COc1ccc(CCO[C@@H]2O[C@H](CO[C@@H]3OC[C@H](O)[C@H](O)[C@H]3O)[C@@H](O)[C@H](O)[C@H]2O)cc1
inactive: Potency [1] | Potency [2] | Potency [6] | Potency [4]
active: Potency [5] 10.3 µM

CC(C)(O)c1ccc2c(c1)C(O)C[C@H]1[C@](C)(C(=O)O)CCC[C@]21C (stereo not given in full)
inactive: Potency [1] | Potency [2] | Potency [6] | Potency [4]

CO[C@H]1C[C@@H]2CC[C@@H](C)[C@@](O)(O2)C(=O)C(=O)N2CCCC[C@H]2C(=O)O[C@H]([C@H](C)C[C@@H]2CC[C@@H](OP(C)(C)=O)[C@H](OC)C2)CC(=O)[C@H](C)/C=C(\C)[C@@H](O)[C@@H](OC)C(=O)[C@H](C)C[C@H](C)/C=C/C=C/C=C/1C
inactive: Potency [1] | Potency [2] | Potency [5] | Potency [6] | Potency [4]

Nc1ncnc2c([C@@H]3N[C@H](CO)[C@@H](O)[C@H]3O)c[nH]c12
inactive: Potency [1] | Potency [2] | Potency [5] | Potency [6] | Potency [4]

COc1ccc(C2COc3cc(O)ccc3C2)c(O)c1 (stereo not given)
inactive: Potency [1] | Potency [2] | Potency [5] | Potency [6] | Potency [4]

C#CCN(Cc1cc2c(=O)[nH]c(C)nc2cc1Br)c1ccc(C(=O)NCc2cccnc2)cc1
inactive: Potency [1] | Potency [2] | Potency [5] | Potency [6] | Potency [4]

Cc1ccccc1NC(=O)Nc1ccc(CC(=O)N(C)[C@@H](CC(C)C)C(=O)NCC[C@H](NC(=O)[C@@H]2CCCN2S(=O)(=O)c2cc(Cl)cc(Cl)c2)C(=O)O)cc1
inactive: Potency [1] | Potency [2] | Potency [5] | Potency [6] | Potency [4]

CC[C@H](NC(=O)[C@H](CS(=O)(=O)CC1CC1)N[C@@H](c1ccc(F)cc1)C(F)(F)F)C(=O)C(=O)NC1CC1
inactive: Potency [1] | Potency [2] | Potency [5] | Potency [6] | Potency [4]

CC(C)(C#N)c1ccc(N2C(=O)OCc3cnc4ccc(-c5cnc6ccccc6c5)cc4c32)cc1
inactive: Potency [1] | Potency [2] | Potency [5] | Potency [6] | Potency [4]

CC1COC2(OC3CC4C5CC(O[C@@H]6O[C@H](C)[C@@H](O[C@@H]7O[C@@H](C)[C@H](O)[C@@H](O)[C@H]7O)[C@H](O)[C@H]6O)C6CC(O)CCC6(C)C5CCC4(C)C3C2C)C(O)C1 (stereo not given in full)
inactive: Potency [1] | Potency [2] | Potency [5] | Potency [6] | Potency [4]

CN1CCN(c2ccc(C(=O)Nc3n[nH]c4ccc(Cc5cc(F)cc(F)c5)cc34)c(NC3CCOCC3)c2)CC1
inactive: Potency [1] | Potency [2] | Potency [6] | Potency [4]

COc1cc2c(cc1O)CC[C@H]1[C@@H]2CC[C@]2(C)[C@H](O)CC[C@@H]12
inactive: Potency [1] | Potency [2] | Potency [5] | Potency [6] | Potency [4]

CC1COC(Nc2ccc3ncnc(Nc4ccc(OCc5nccs5)c(Cl)c4)c3c2)=N1 (stereo not given)
inactive: Potency [1] | Potency [2] | Potency [5] | Potency [4]

Cc1cc(C)c(Nc2ccnc(Nc3ccc(C#N)cc3)n2)c(C)c1
inactive: Potency [1] | Potency [2] | Potency [5] | Potency [6] | Potency [4]

O=C(CSc1nc2c(c(=O)n1-c1ccccc1)SCC2)Nc1ccc(-c2ccccc2)cn1
inactive: Potency [1] | Potency [2] | Potency [5] | Potency [6] | Potency [4]

C[C@H](NC(=O)CCc1nc2ccccc2c(=O)[nH]1)c1ccccc1
inactive: Potency [1] | Potency [2] | Potency [5] | Potency [4]

CC(Oc1cc(-n2cnc3ccc(CN4CCN(C)CC4)cc32)sc1C(N)=O)c1ccccc1C(F)(F)F (stereo not given)
inactive: Potency [1] | Potency [2] | Potency [5] | Potency [6] | Potency [4]

COC(=O)CC1CC(c2ccc(O)cc2)=NO1 (stereo not given)
inactive: Potency [1] | Potency [2] | Potency [5] | Potency [6] | Potency [4]

C/C=C/c1ccc2c(c1)[C@@H](C)[C@H](c1ccc(O)cc1)O2
inactive: Potency [1] | Potency [2] | Potency [5] | Potency [6] | Potency [4]

CC1(C)CC[C@]2(C(=O)O[C@@H]3O[C@H](CO[C@@H]4O[C@H](CO)[C@@H](O)[C@H](O)[C@H]4O[C@@H]4O[C@H](CO)[C@@H](O)[C@H](O)[C@H]4O)[C@@H](O)[C@H](O[C@@H]4O[C@H](CO)[C@@H](O)[C@H](O)[C@H]4O)[C@H]3O)CC[C@]3(C)C(=CCC4[C@@]5(C)CC[C@@H](O)[C@@](C)(C(=O)O[C@@H]6O[C@H](CO)[C@@H](O)[C@H](O)[C@H]6O)C5CC[C@]43C)[C@@H]2C1 (stereo not given in full)
inactive: activity, negative = inhibition [1] -10.6% [at 9.52 µM] | outcome [2] inactive [at 9.73 µM] | activity change, negative = thiol reactive [5] 344% [at 11.5 µM] | activity, negative = inhibition [6] 2% [at 11.6 µM] | redox activity (% of DA3003) [4] 5.34% [at 11.5 µM]

CCN1CCN(Cc2ccc(NC(=O)c3ccc(C)c(/C=C/c4cnc5[nH]ccc5c4OC)c3)cc2C(F)(F)F)CC1
inactive: Potency [1] | Potency [2] | Potency [5] | Potency [6] | Potency [4]

COC(=O)C1=CO[C@@H](O[C@@H]2O[C@H](CO)[C@@H](O)[C@H](O)[C@H]2O)[C@H]2[C@@H]1CC(OC)O[C@@H]2C (stereo not given in full)
active: Potency [5] 10.3 µM
inactive: Potency [1] | Potency [2] | Potency [6] | Potency [4]

COC(=O)[C@H](O)[C@H]1C(C)(C)[C@H](OC(=O)C(C)C)[C@@]2(O)C(=O)[C@]1(C)C1CC[C@]3(C)C(CC(=O)O[C@H]3c3ccoc3)[C@]13O[C@@H]32 (stereo not given in full)
inactive: Potency [1] | Potency [2] | Potency [5] | Potency [6] | Potency [4]

CC12CCC(OC3OC(CO)C(O)C(OC4OC(CO)C(O)C(O)C4O)C3O)CC1CCC1C2CCC2(C)/C(=C3/COC(=O)C3)CCC12O (stereo not given)
inactive: Potency [1] | Potency [2] | Potency [5] | Potency [6] | Potency [4]

OC/C=C/c1ccc(O[C@@H]2O[C@H](CO)[C@@H](O)[C@H](O)[C@H]2O)cc1
inactive: Potency [1] | Potency [2] | Potency [6]
